# NS1 function inh = inhibitors of influenza NS1 protein function. Potency, µM (top dose mostly 46.1 µM), for inactives: top-dose activity, positive = more growth. hit rate 0.4% among 270,000; calls by dose curve; further: potency means the concentration at half of the fitted maximal effect; actives are rising curves; nearly all actives have a fitted effect of over 50% in size
#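 A cell-based growth assay was used: compounds that relieve NS1-induced slow growth of budding yeast raise OD600. Assay medium was yeast nitrogen base with ammonium sulphate and -URA supplement, pH 6.0, with 2% galactose.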
# Pf growth 96h = inhibits malaria parasite growth, 96 h. P. falciparum luciferase reporter growth, 96 h. Potency, µM (doses to about 28.7 µM), for the others: top-dose activity change, negative = inhibition, actives largely listed as inhibitors. hit rate 6.9% among 320,000; further: potency means the concentration at half of the fitted maximal effect; on the % scale 0 is the no-effect control and ±100 the full control effect
#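 Delayed-death screen, second-generation endpoint: infected erythrocytes, 2% hematocrit, 0.05% parasitemia final; 96 hours at 37 C, 5% CO2; luciferase detection reagent; luminescence decrease equals reduced growth.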
# Sm TGR block = inhibitors of Schistosoma mansoni thioredoxin glutathione reductase. AID 485364. purified TGR, DTNB reduction, TNB absorbance 405 nm. Potency, µM (doses to about 114 µM), inactives show at the top dose activity change, negative = inhibition, actives largely listed as inhibitors. hit rate 3% among 360,000; further: potency means the concentration at half of the fitted maximal effect; on the % scale 0 is the no-effect control and ±100 the full control effect; nearly all actives have a fitted effect of over 60% in size
#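 Kinetic colorimetric format: TGR-catalysed, NADPH-driven DTNB reduction monitored via TNB absorbance. Enzyme dispensed at 20 nM; compound exposure 15 min at room temperature before reaction start.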
# Shiga inhibitor = blocks Shiga toxin action in Vero cells | Vero cells, Shiga toxin protein synthesis inhibition reporter | inhibition, % at 38.7 µM | hit rate 9.2% among 290,000 | AID 2315; in the data active means inhibition mostly above about 28%, no sharp cut-off; inactive means mostly below about 43%; further: 0% is about no effect
# Pf growth 48h = P. falciparum growth inhibition at 48 hours (one generation); P. falciparum luciferase growth in erythrocytes, 48 h; Potency, µM (series often up to 28.7 µM), for inactives: top-dose activity change, negative = inhibition, hits mostly inhibitors; hit rate 5.9% among 310,000; AID 504832; further: potency means the concentration at half of the fitted maximal effect; on the % scale 0 is the no-effect control and ±100 the full control effect
#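 Read-out is firefly luciferase luminescence from an integrated reporter in P. falciparum, so falling signal marks reduced parasite growth. Infected erythrocytes were at 2% hematocrit and 0.1% parasitemia (final) in Albumax-supplemented RPMI 1640.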
# Cycloheximide cs = affects cycloheximide protein synthesis inhibition readout, counter-screen; cell reporter, cycloheximide protein synthesis inhibition counterscreen; max response, %; hit rate 12% among 300,000; AID 2314; in the data active means max response mostly above about 13%, no sharp cut-off; inactive means mostly below about 14%; further: read at 38.3 µM for the half of the compounds with a filed dose; 0% is about no effect
# Numbers without * were called inactive; ? = inconclusive; · = no result shown; [ ] = remark or other dose. Shown are actives, neighbours in structure and some others; about 21% of the full set was active somewhere. Unless noted, the call rests on the fitted dose curve; in most records, active means well fitted curve in the direction sought with a large enough effect; inconclusive means small, poorly fitted or top-dose-only effect, or another doubt; inactive means no such curve, though single readings can be large; an effect the other way counts as inactive or inconclusive.
SMILES,NS1 function inh,Pf growth 96h,Sm TGR block,Shiga inhibitor,Pf growth 48h,Cycloheximide cs
COc1ccc(CNC(=O)c2cc(-c3cccc(OC)c3)on2)cc1,-10%,·,·,·,·,·
CC(=O)Nc1ccc(SCC(=O)Nc2ccccc2-c2ccccc2)cc1,-6%,-23%,-8%,14,-25%,6
COc1ccc(C2CC(c3ccccc3)=NN2c2ccc(N)cc2)cc1 (stereo unspecified),?,?,5%,44*,?,39*
CCCCC(c1nnnn1CS(=O)(=O)c1ccc(C)cc1)N1CCN(C)CC1 (stereo unspecified),4%,-4%,10µM*,-24,?,-7
CC1CCN(S(=O)(=O)c2ccc3c(c2)N(CC(=O)NCCN(C)C)C(=O)CO3)CC1,·,·,0%,·,·,·
O=C(CN(Cc1ccc(Br)cc1)S(=O)(=O)c1ccccc1)NCc1ccccn1,-17%,214%,32%,-29,8%,0
O=C(Nc1ccc2c(c1)OCO2)c1ccc(=O)[nH]n1,4%,102%,-3%,52*,63%,18*
CC(C)CNC(=O)COC(=O)c1cc(S(=O)(=O)N(C)C)ccc1N1CCCC1,0%,45%[1.15 µM],-5%,-5,-27%,-1
Cc1cccc(CC(=O)NC2CC(=O)N(c3cccc(F)c3)C2)c1 (stereo unspecified),·,·,-2%,·,·,·
CCOC(=O)c1c(C)sc(Sc2ccc(Cl)cc2[N+](=O)[O-])c1OC,1%,·,-9%,-8,3.7µM*,1
COc1nc(-c2ccc(C)cc2)ccc1-c1noc(-c2ccc(C(C)(C)C)cc2)n1,·,·,-1%,·,·,·
Cc1ccc2nc(C)c(C(=O)N/N=C/c3cccs3)n2c1,-2%,25%,5%,23,27%,9
CCCNC(=O)COc1coc(CN2CCN(c3ccccc3)CC2)cc1=O,-1%,?,5%,-7,11%,1
CCCn1c(N)c(CC)c(=O)[nH]c1=O,13%,16%,-1%,-20,?,6
CN(C)c1nc(NCc2ccccc2)nc(SCC(=O)Nc2ccc(Cl)c(Cl)c2)n1,13%,12µM*,3%,-4,10µM*,0
Cc1cc(NC(c2ccc(Cl)cc2)c2ccc3cccnc3c2O)no1 (stereo unspecified),-171%,0.33µM*,13µM*,-19,·,-1
CCOC(=O)N1CCN(c2ccc(C(F)(F)F)cn2)CC1,7%,?,5%,28,38%,20*
CC1CCN(C(=O)c2cc(-c3ccccc3O)on2)CC1,-110%,1%,3%,85*,·,39*
COc1ccc(-c2nc(NC(=O)c3ccccc3)sc2-c2ccc([N+](=O)[O-])cc2)cc1,27%,?,-23%,-11,-13%,1
CCN1C(=O)CC(c2ccco2)Sc2ccccc21 (stereo unspecified),18%,·,25µM*,-9,-5%,2
COC(=O)c1ccc2nc(C(F)(F)F)[nH]c2c1,-14%,32%,-1%,11,-14%,17*
CC(/C=N/NC(=O)c1c(Br)cnn1C)=C\c1ccccc1,-21%,36%,2%,47*,32%,25*
Cc1ccccc1CSCc1nc2ccccc2[nH]1,-2%,-26%,-7%,39*,?,32*
Cc1ccc(N2C(=O)CSCC2=O)cc1,-3%,·,3%,-27,-6%,1
CC(=O)Nc1ccc(C(=O)OCCCOC(=O)c2ccc(NC(C)=O)cc2)cc1,12%,9%,7%,-2,15%,-2
CC1CC(C)CN(C(=O)COC(=O)c2cc3ccccc3cc2O)C1 (stereo unspecified),-74%,0%,0%,26,4%,11
Cc1ccccc1OCc1nnc(SCC(=O)Nc2ccc3nc(SCC(=O)NC(C)(C)C)sc3c2)n1C,3%,-8%[5.75 µM],0%,-6,?,-3
